p53 reactivation: qHTS assay for re-activators of p53 using a Luc reporter | H1299 p53-A138V BP100-luciferase reporter, luminescence, 24 h | Potency, µM (top dose mostly 92.2 µM), for the others: at the top dose activity change, positive = activation, usual class: activators | 320,000 tested, 0.063% active; further: potency means the concentration at half of the fitted maximal effect; % of control where 0% means no effect; nearly all actives have a fitted effect of over 45% in size
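p53-null H1299 cells stably carrying temperature-sensitive p53-A138V and a BP100-luciferase reporter were pinned with compounds (4-point, 1:5 series) and held 24 hrs at 37 deg C. Luminescence was read 10 min after detection reagent.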
ClpP mod: qHTS Assay for Activators of ClpP | ATP-dependent Clp protease proteolytic subunit (Bacillus subtilis (strain 168)), P80244 | purified B. subtilis ClpP, FRET peptide cleavage, 20 min | Potency, µM (titrated, usually from 57.5 µM), inactives show at the highest dose activity change, negative = active | 340,000 tested, 1.9% active | AID 651965, 2013; active means well fitted falling curve with a large enough effect; inconclusive means small, poorly fitted or top-dose-only effect; inactive means no such curve, though single readings can be large or run the other way; further: potency means the concentration at half of the fitted maximal effect; the source files actives as falling curves though it sought activators and does not explain the sign; nearly all actives have a fitted effect of over 65% in size
Target sequence (P80244 whole entry, looked up): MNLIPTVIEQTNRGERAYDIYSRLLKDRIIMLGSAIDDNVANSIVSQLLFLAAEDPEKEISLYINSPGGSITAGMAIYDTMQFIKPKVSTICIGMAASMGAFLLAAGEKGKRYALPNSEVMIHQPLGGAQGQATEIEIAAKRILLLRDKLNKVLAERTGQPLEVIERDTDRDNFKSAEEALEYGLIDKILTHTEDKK
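ClpP 10 microg/mL final, pH 8 Tris/KCl buffer with BSA, glycerol, Tween-20; compound pinned in; FRET-FV substrate; RT 20 min; Ex320/Em430; ΔFRET vs ADEP 5.8 microM, DMSO, no enzyme.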
miR-21 act: qHTS Assay for Modulators of miRNAs and/orActivators of miR-21 | HeLa miR-21 FLuc reporter, luciferase, 48 h | Potency, µM (top dose mostly 38.3 µM), for inactives: at the highest dose activity change, positive = activation, hits mostly activators | 340,000 tested, under 10 active | AID 2288, 2010;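 further: % of control where 0% means no effect; miR-21 action dims this reporter so a rising signal means less miR-21 action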
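HeLa cells stably expressing CMV-driven firefly luciferase with a downstream miR-21 binding sequence, endogenously expressing miR-21, were treated with titrations (up to about 40uM final) for 48 hours at 37 degree Celsius. Luciferase luminescence was read after lysis.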
Nrf2 inh: Nrf2 qHTS screen for inhibitors. Potency, µM (doses to about 46 µM), for inactives: top-dose activity change, negative = inhibition, most hits filed as inhibitors. AID 504444, 2011. A549 ARE-Fluc reporter, luciferase luminescence, 18-24 h. 360,000 tested, 2.1% active; further: potency means the concentration at half of the fitted maximal effect; on the % scale 0 is the no-effect control and ±100 the full control effect; nearly all actives have a fitted effect of over 60% in size
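Concentration-response testing used A549 ARE_Fluc cells at 5000 cells/well. Following an 18-24 h compound incubation, viability was read by fluorescence (Ex 405/Em 525) and luciferase output by luminescence.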
A549 tox: Nrf2 qHTS screen for inhibitors: counterscreen for cytotoxicity. A549 ARE-Fluc cells, CellTiter-Fluor viability, 18-24 h. Potency, µM (series often up to 46 µM), without a hit: at the highest dose activity change, negative = cytotoxicity, usual class: inhibitors. 390,000 tested, 0.16% active; further: potency means the concentration at half of the fitted maximal effect; on the % scale 0 is the no-effect control and ±100 the full control effect
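A549 ARE_Fluc cells in 5% FBS OPTI-MEM were exposed to compounds in concentration-response for 18-24 h at 37 deg C. Viability was read by CellTiter-Fluor fluorescence (Ex 405/Em 525) after 30 min, before the luciferase read.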
Nrf2 ARE act: qHTS of Nrf2 Activators; AID 624171, 2012; 410,000 tested, 0.31% active; Potency, µM (doses to about 46.1 µM), for inactives: at the top dose activation, actives largely listed as activators; AREc32 ARE-luciferase reporter (MCF7-derived line), luminescence, 24 h; further: potency means the concentration at half of the fitted maximal effect; % of control where 0% means no effect; nearly all actives have a fitted effect of over 65% in size
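Reporter line AREc32 (ARE-Fluc), seeded overnight in OPTI-MEM with 5% FBS; compound pin-transferred, 24 hr at 37 deg C, 5% CO2; luminescent read-out.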
* hit, by the source's call; u = inconclusive; x = no result shown; [ ] = dose if it differs, or a comment. In the library only some 3.7% were active in any assay of this set; here they are far more common. Unless noted, the call rests on the fitted dose curve; in most records, active means well fitted curve in the direction sought with a large enough effect; inconclusive means small, poorly fitted or top-dose-only effect, or another doubt; inactive means no such curve, though single readings can be large; an effect the other way counts as inactive or inconclusive.

SMILES	p53 reactivation	ClpP mod	miR-21 act	Nrf2 inh	A549 tox	Nrf2 ARE act
CC1(C)Cc2c(C#N)c(N)n(-c3ccccc3)c(=O)c2CO1	2%	-6%	-5%	12%	0%	0%
N#Cc1nc(-c2ccco2)oc1NCc1ccc(F)cc1	2%	8.9µM*	-21%	-20%	-4%	4%
Cc1ccc(Cl)cc1NS(=O)(=O)c1cc2c(cc1F)NC(=O)CC2	x	x	x	-13%	14%	x
O=C/C(=C\Nc1ccccn1)c1nc2ccccc2o1	26%	-21%	-19%	u	6%	13µM*
C[C@@H]1CN([C@H](C)CO)C(=O)CCCn2nncc2CO[C@@H]1CN(C)C(=O)c1ccc(N2CCN(C)CC2)cc1	x	1%	x	x	x	0%
COc1ccccc1NS(=O)(=O)c1ccc2oc(SCc3ccc(F)cc3)nc2c1	7%	0%	15%	23µM*	-17%	3%
CC(C)Cn1c(N)c(C(=O)COC(=O)c2cccn2C)c(=O)n(C)c1=O	-7%	-2%	x	23µM*	14%	-1%
Cc1cc(Oc2ccc(N)cn2)ccc1Cl	-2%	0%	-22%	u	-5%	0%
CC(=O)c1ccc(NC(=O)Cn2c(=O)n(Cc3ccco3)c(=O)c3sc4ccccc4c32)cc1	x	-2%	0%	9%	-6%	5%
Cc1cccc(NC(=O)CNC(=O)[C@H]2O[C@@H](n3ccc(N)nc3=O)[C@H](O)[C@@H]2O)c1C	x	1%	x	x	x	0%
COc1ccccc1Oc1nc(-c2ccccc2)cc(C)c1S(C)(=O)=O	-2%	25µM*	-6%	x	1%	0%
CC1CCCC(NC(=O)NC(=O)CCl)C1C (stereo not given)	-28%	-1%	24%	-2%	1%	u
O=[N+]([O-])c1ccccc1NCc1ccc(O)c2ncccc12	x	x	x	6.5µM*	u	x
Cc1ccc(C(=O)NNC(=O)CSc2nnc3c(n2)[nH]c2ccc(C)cc23)cc1	6%	-2%	-3%	u	-17%	0%
COc1cccc(CN(C(=O)COc2ccc(Cl)c(C)c2)C2CCS(=O)(=O)C2)c1 (stereo not given)	x	1%	-6%	-2%	-1%	3%
COc1ccccc1NS(=O)(=O)c1ccc(C)c(C(=O)NC2CCN(Cc3ccccc3)CC2)c1	-1%	-1%	x	u	3%	5%
CCCCN(CC)CCCNC(=O)C1CCCN(c2ncnc3c2nc2n3CCCCC2)C1 (stereo not given)	x	-1%	1%	u	9%	0%
COc1ccc(-c2cc(C(F)(F)F)nc(SCC(=O)Nc3ccc(C(C)=O)cc3)n2)cc1	x	u	-9%	23µM*	-29%	-1%
CC(=O)c1ccc(OCC(O)COc2ccc(C(C)=O)cc2)cc1	3%	1%	-7%	1%	3%	0%
COc1ccc(CN(C)C(=O)c2cccc(S(=O)(=O)N3CCN(c4ccccc4)CC3)c2)c(OC)c1OC	3%	-3%	x	10µM*	-20%	2%
CCN1C(=O)[C@H]2[C@@H](c3ccc(SC4CCCCC4)cc3)N[C@@](CC(C)C)(C(=O)OC)[C@H]2C1=O	-2%	-2%	x	21µM*	-2%	-1%
O=C(Nc1nc(-c2ccc(Cl)s2)cs1)c1ccncc1	7%	-3%	14%	u	-1%	18%
O=C(c1ccccc1O)N(Cc1ccco1)Cc1cccs1	x	x	x	u	4%	x
CC(C)C(NS(=O)(=O)c1c(Cl)cccc1Cl)C(=O)OCC(=O)c1c[nH]c2ccccc12 (stereo not given)	1%	-3%	u	23µM*	u	0%[9.22 µM]
CN(Cc1ccc(F)cc1)C(=O)c1cccc(S(=O)(=O)N2CCN(Cc3ccccc3)CC2)c1	-5%	x	x	u	1%	0%
SMILES	p53 reactivation	ClpP mod	miR-21 act	Nrf2 inh	A549 tox	Nrf2 ARE act
COc1ccc(CNC(=S)NC2CCCC2)cc1	-3%	2%	-12%	43%	14%	-1%[9.22 µM]
CCc1cccc(NC(=O)CCc2nc3cccnc3n2Cc2ccc(OC)cc2)c1	x	2%	-3%	u	-16%	2%
Cc1[nH]n(-c2ccccc2)c(=O)c1/C=N\NC(=O)C1COc2ccccc2O1 (stereo not given)	u	-2%	24%	16µM*	-14%	0%
Cc1ccc(/C=C/c2ccc(N(C)C)cc2)[n+](C)c1	20%	1%	u	4.1µM*	10µM*	3%
Cc1cc(C)cc(OCC(=O)N2N=C(c3cccnc3)CC2(O)C(F)(F)F)c1 (stereo not given)	-3%	-1%	4%	23µM*	-9%	0%[9.22 µM]
Cc1ccc2c(c1)-c1ccccc1S(=O)(=O)N2	-2%	28µM*	-2%	-8%	3%	-1%
O=C(NCCc1ccccc1)c1ccc(CSc2nc3ccncc3n2Cc2cccc(F)c2)cc1	x	-24%	2%	u	-4%	2%
O=C(COc1ccc(S(=O)(=O)NC2CCCC2)cc1)N1CCCCC1	-10%	-2%	-5%	-31%	-6%	-1%
CCn1nc(C)cc1C(=O)OCC(=O)c1ccc(Cl)cc1	6%	0%	-2%	18µM*	1%	0%
CCOc1ccc(NC(=O)N(Cc2c[nH]c3ccccc23)C2CCCCC2)cc1	x	10%	-34%	u	0%	8%
COc1cccc2c1Oc1ncccc1N(c1ccc(C(=O)NCc3ccccc3C)s1)C2	x	32µM*	4%	7%	1%	1%
O=C(O)c1ccc2nc(-c3ccccc3)c(-c3ccccc3)nc2c1	u	22µM*	-54%	u	-7%	0%
Cc1ccc2onc(CC(=O)N3CCN(c4ccc(F)cc4)CC3)c2c1	x	-2%	12%	16µM*	u	0%
Cc1cc(C)c(O)c(N)c1	4%	x	-4%	x	x	x
CN(CCc1ccccc1)C(=O)c1cccc(NC(=O)Cc2cccc(NC(=O)C3CCCN(C(=O)c4ccccc4)C3)c2)c1 (stereo not given)	x	1%	x	26µM*	-11%	3%
COc1ccc(S(=O)(=O)n2nc(C)c(S(=O)(=O)N3CCCCCC3)c2C)cc1OC	x	0%	3%	x	4%	0%

Bioassay records deposited in PubChem by National Center for Advancing Translational Sciences (NCATS).
